For eight compounds, growth results are on record in PubChem BioAssay (NCI).

SMILES strings stand for the structures. Compounds without any hit were thinned out: in the full panel of roughly 83,000, 20% have a hit.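 Plates (96-well) were seeded with cells, treated with compound at one concentration, and incubated for 48 hours before percent growth was determined.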 Values without a mark were called inactive. Activity calls are given as the source filed them. How the source made its calls: active means growth percent below 10; inactive means the rest.

Holding throughout (test): NCI-60 one-dose screen, 48 h (100 = growth as untreated, 0 = no growth, -100 = all killed)
What all share (settings): 10 µM unless noted

Assay [1] has as its system NCI-H23 lung.
Assay [2] deals with NCI-H226 lung.
Assay [3] has as its system NCI-H322M lung.
The subject of assay [4] is HOP-62 NSCLC.
In assay [5] the test system is NCI-H460 lung.
For assay [6], the system named is HOP-92 NSCLC.
Assay [7] deals with NCI-H522 lung.
Assay [8] deals with A549/ATCC NSCLC.
The subject of assay [9] is 786-0 renal.
For assay [10], the system named is DU-145 prostate.
The test system of assay [11] is K-562 leukemia.
The subject of assay [12] is MALME-3M melanoma.
The test system of assay [13] is MDA-MB-231 breast.
The test system of assay [14] is RXF 393 renal.
For assay [15], the system named is SF-268 CNS.
Assay [16] concerns SF-295 CNS.
Assay [17] concerns SF-539 CNS.
The test system of assay [18] is UACC-257 melanoma.
Assay [19] relates to M14 melanoma.

As to `Oc1[nH]c2ccccc2c1/C=c1/cc2c(c(-c3ccc(F)cc3)n1)=Nc1ccccc1-2`, the growth in assay [1] was -5.74% (active); in assay [2] it was 19.4%; in assay [3], 58.7%; in assay [4], -47.3% (active); in [5] it was -23.6% (active); in [6], -17.9% (active). Besides, the growth is -58% (active) in assay [7]; -33.7% (active) in [8]; -76.8% (active) in [9]; 9.34% (active) in assay [10]; 2.88% (active) in assay [11]; -54.5% (active) in assay [12]. Moreover, the growth was -4.54% (active) in assay [13]; -57.1% (active) in assay [14]; 15.4% in assay [15]; -19.1% (active) in [16]; -65.6% (active) in [17]; 20.9% in assay [18]. Further, the growth in assay [19] is -36.8% (active).
With `Nc1ccc(S(=O)(=O)Nc2ccsc2-c2nc(-c3ccccc3)no2)cc1`, the growth is 83.5% in [1]; 84.5% in assay [2]; 83.3% in [3]; 35.8% in assay [4]; 40.1% in assay [5]; 62.2% in assay [6]. Also, the growth in assay [7] was 30.2%; in [8] it was 42.7%; in [9] it was 86%; in assay [10], 76.5%; in assay [11] it was 13.5%; in [12], 70.5%. Also, the growth in assay [13] is 61.8%; in assay [14], 83.3%; in assay [15], 67.2%; in assay [16] it was 69.8%; in assay [17], 75.6%; in assay [18] it was 67.2%. The growth in assay [19] is 32.1%.
Turning to `COc1ccc(/C(C)=N/NS(=O)(=O)c2ccc(C)cc2)cc1OC`, the growth in assay [1] is 105%; in assay [2] it was 106%; in assay [3] it was 120%; in assay [4], 117%; in assay [5] it was 97.8%; in [6], 69%. Moreover, the growth in assay [7] was 117%; in assay [8] it was 102%; in [9], 102%; in assay [10], 118%; in [11], 111%; in [12] it was 121%. Moreover, the growth in assay [13] is 113%; in assay [14], 115%; in assay [15] it was 106%; in [16] it was 98.9%; in assay [17], 103%; in assay [18], 104%. Moreover, the growth in assay [19] is 117%.
With `CCC(C)NCc1ccccc1` (configuration not stated), the growth in assay [1] was 97.1%; in [2], 92.2%; in assay [3], 98.1%; in assay [4], 97.6%; in assay [5] it was 102%; in [6], 93.8%. Further, the growth is 66.7% in assay [7]; 95.4% in assay [8]; 98.6% in assay [9]; 106% in [10]; 98.1% in [11]; 105% in assay [12]. The growth in assay [13] is 96.4%; in assay [14], 99.3%; in assay [15] it was 98.9%; in [16], 98.9%; in [17] it was 102%; in assay [18], 103%. Also, in assay [19], the growth was 96.9%.
Consider `CCCCCCNCc1cc(C(C)(C)C)cc(CNCCCCCC)c1O`, for which the growth is -8.06% (active) in assay [1]; -60.5% (active) in assay [2]; -78.9% (active) in [3]; -90.1% (active) in [4]; -76.3% (active) in assay [5]; -36.3% (active) in assay [6]. In addition, the growth in assay [7] was -66% (active); in assay [8] it was -85.4% (active); in [9] it was -90.5% (active); in assay [10], -78.7% (active); in [11], -48.8% (active); in [12] it was -73.2% (active). Also, the growth in [13] is -83.6% (active); in assay [14] it was -93.3% (active); in assay [15], 9.67% (active); in assay [16] it was 29.4%; in assay [17], -89.9% (active); in assay [18] it was -84.1% (active). The growth in [19] is -88.6% (active).
In the case of `O=C1Nc2ccccc2/C1=N/N=C/c1ccsc1`, the growth in assay [1] was 95.2%; in assay [2], 106%; in [3], 100%; in assay [4] it was 110%; in [5], 105%; in assay [6] it was 109%. For the same compound, the growth is 93.8% in [7]; 107% in assay [8]; 108% in assay [9]; 111% in assay [10]; 89.9% in assay [11]; 103% in assay [12]. Moreover, the growth in assay [13] is 92.5%; in assay [14] it was 111%; in assay [15], 101%; in [16], 108%; in [17], 103%; in assay [18], 104%. For the same compound, in assay [19], the growth was 105%.
In the case of `NC(=S)c1csc(CCNC(=O)c2ccccc2)n1`, the growth in assay [1] was 100%; in [2], 116%; in [3] it was 108%; in [4] it was 109%; in assay [5], 109%; in assay [6] it was 97.3%. Further, the growth in assay [7] was 106%; in assay [8], 90.1%; in [9] it was 98.2%; in [10], 129%; in assay [11], 110%; in assay [12], 125%. For the same compound, the growth is 107% in assay [13]; 128% in [14]; 111% in [15]; 96.9% in [16]; 114% in assay [17]; 94.2% in assay [18]. Besides, the growth in assay [19] was 110%.
In the case of `N#Cc1c(-c2ccc(C(F)(F)F)cc2)cc(N2CC(O)C2)n2c1nc1ccccc12`, the growth was 67.7% in [1]; 16.9% in [2]; 60.8% in [3]; 7.8% (active) in [4]; 27.8% in assay [5]; -3.02% (active) in assay [6]. In addition, the growth in [7] is 34.7%; in assay [8] it was 48.1%; in assay [9], 20.7%; in [10], 71.4%; in assay [11] it was 110%; in assay [12], -3.85% (active). Moreover, the growth is 39.2% in [13]; 21.5% in [14]; 32.7% in [15]; 28.1% in [16]; 36.2% in [17]; 51.9% in [18]. Also, the growth in assay [19] is 80.6%.
